Measured values published in the supplement of paper PMC10849652.
Targets with a hit are over-represented here; the source holds about 7,900 in all. About 0.6% of all pairs of compound and target were hits.

Experiments:
Assay in all cases: log2 fold change, soluble protein after heating vs DMSO (PISA); higher = thermal stabilisation; K562 cells, 10 uM, 30 min; active = over 0.2 and 3.5 SD of the protein, either way, in both replicates (recomputed)
erlotinib = compound: C#Cc1cccc(Nc2ncnc3cc(OCCOC)c(OCCOC)cc23)c1 [erlotinib]
Outline: (§1)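 K562 cells at 2×10^6 cells/mL were exposed to 10 μM compound for 30 min, then aliquots were heated for 3 min across 48°C-58°C, pooled, and extracted in PBS containing 0.5% NP-40 at 4°C. The supernatant after 21,000xg for 90 min was taken as soluble protein and measured by TMTpro 16plex LC-MS/MS with channel sums equalised. Thermal stability is reported relative to control samples, with values from duplicates. Fold changes are given on a log2 scale.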

[1] = compound: C/C(=N\NC(=O)C1=CC(=CC=C1)S(=O)(=O)N2CCOCC2)/C3=C(C=CC(=C3)Cl)O
Outline: as §1

[2] = compound: C1=CC(=C(C=C1Cl)C2=NC3=NC=CN=C3C(=N2)NC4=CC=NC=C4)F
Outline: as §1

[3] = compound: C1=CC(=CC=C1C2=NC3=C(N2)C=C(C=C3)C(=O)N)OC4=CC=C(C=C4)Cl
Outline: as §1

[4] = compound: C1=CC2=C(C=CC(=C2)/C=C\3/C(=O)NC(=NCC4=CC=CS4)S3)N=C1
Outline: as §1

[5] = compound: C1=CC2=NC=CN=C2C=C1/C=C/3\C(=O)NC(=O)S3
Outline: as §1

[6] = compound: C1=CC=C(C=C1)C2=NC(=C(N2)C3=CC=NC=C3)C4=CC(=C(C=C4)Cl)O
Outline: as §1

[7] = compound: C1=CC=C2C(=C1)C3=NNC4=CC=CC(=C43)C2=O
Outline: as §1

[8] = compound: C1CCN(C1)C(=O)NC2=CC=CC(=C2)NC3=NC=C(C(=N3)NCCC4=CN=CN4)Br
Outline: as §1

[9] = compound: C1CN(CCC1(CC2=CC=C(C=C2)Cl)N)C3=NC=NC4=C3C=CN4
Outline: as §1

IRAK-1-4 Inhibitor I = compound: C1COCCN1CCN2C3=CC=CC=C3N=C2NC(=O)C4=CC(=CC=C4)[N+](=O)[O-] [IRAK-1-4 Inhibitor I]
Outline: as §1

ibrutinib = compound: C=CC(=O)N1CCC[C@@H](n2nc(-c3ccc(Oc4ccccc4)cc3)c3c(N)ncnc32)C1 [ibrutinib]
Outline: as §1

[10] = compound: CC(=O)c1cnc2ccc(-c3cc(Cl)c(O)c(Cl)c3)nc2c1N[C@H]1CC[C@H](CN(C)C)CC1
Outline: as §1

ralimetinib = compound: CC(C)(C)Cn1c(N)nc2ccc(-c3[nH]c(C(C)(C)C)nc3-c3ccc(F)cc3)nc21 [ralimetinib]
Outline: as §1

[11] = compound: CC(C)(O)CC(=O)NCCn1ccc2ncnc(Nc3ccc(Oc4cccc(C(F)(F)F)c4)c(Cl)c3)c21
Outline: as §1

[12] = compound: CC(C)C1=C2N=C(C=C(N2N=C1)NCC3=CC=CC=C3)NCCCCCCN
Outline: as §1

[13] = compound: CC(C)C[C@@H](C=O)NC(=O)[C@H](CC(C)C)NC(=O)[C@H](CC(C)C)NC(=O)OCc1ccccc1
Outline: as §1

pinometostat = compound: CC(C)N(C[C@H]1O[C@@H](n2cnc3c(N)ncnc32)[C@H](O)[C@@H]1O)[C@H]1C[C@@H](CCc2nc3cc(C(C)(C)C)ccc3[nH]2)C1 [pinometostat]
Outline: as §1

[14] = compound: CC1=C(C(CC(=O)N1)C2=CC=C(C=C2)C(F)(F)F)C(=O)NC3=C(C=C4C(=C3)C=NN4)F
Outline: as §1

[15] = compound: CC1=C(C2=C(C=C1)C(=O)C3=CC=CC=C3N2CCCN)C
Outline: as §1

Measured: log2 fold change

COX20 isoform 2 (UniProt Q5RI15)
inactive: erlotinib 0.037 | [1] 0.013 | [2] 0.072 | [3] 0.008 | [4] 0.057 | [5] 0.016 | [6] -0.092 | [7] -0.061 | [8] 0 | [9] 0.03 | IRAK-1-4 Inhibitor I -0.019 | ibrutinib 0.043 | [10] -0.022 | ralimetinib -0.055 | [11] 0.016 | [12] 0.006 | [13] 0 | pinometostat -0.018 | [14] -0.018 | [15] 0.019

CHCHD2 (UniProt Q9Y6H1)
Chain of UniProt Q9Y6H1 (Q9Y6H1 whole entry, looked up): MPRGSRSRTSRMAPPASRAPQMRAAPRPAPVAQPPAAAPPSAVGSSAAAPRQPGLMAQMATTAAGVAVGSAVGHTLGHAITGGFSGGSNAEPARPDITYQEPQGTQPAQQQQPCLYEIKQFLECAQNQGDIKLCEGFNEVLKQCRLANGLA
inactive: erlotinib -0.083 | [1] 0.107 | [2] 0.092 | [3] 0.049 | [4] 0.028 | [5] 0.032 | [6] -0.028 | [7] 0.098 | [8] 0.003 | [9] -0.001 | IRAK-1-4 Inhibitor I 0.009 | ibrutinib 0.067 | [10] 0.022 | ralimetinib -0.035 | [11] -0.017 | [12] 0.095 | [13] -0.071 | pinometostat -0.068 | [14] 0.144 | [15] -0.004

CAMSAP1 isoform 3 (UniProt Q5T5Y3)
Chain of UniProt Q5T5Y3 (Q5T5Y3 whole entry, looked up): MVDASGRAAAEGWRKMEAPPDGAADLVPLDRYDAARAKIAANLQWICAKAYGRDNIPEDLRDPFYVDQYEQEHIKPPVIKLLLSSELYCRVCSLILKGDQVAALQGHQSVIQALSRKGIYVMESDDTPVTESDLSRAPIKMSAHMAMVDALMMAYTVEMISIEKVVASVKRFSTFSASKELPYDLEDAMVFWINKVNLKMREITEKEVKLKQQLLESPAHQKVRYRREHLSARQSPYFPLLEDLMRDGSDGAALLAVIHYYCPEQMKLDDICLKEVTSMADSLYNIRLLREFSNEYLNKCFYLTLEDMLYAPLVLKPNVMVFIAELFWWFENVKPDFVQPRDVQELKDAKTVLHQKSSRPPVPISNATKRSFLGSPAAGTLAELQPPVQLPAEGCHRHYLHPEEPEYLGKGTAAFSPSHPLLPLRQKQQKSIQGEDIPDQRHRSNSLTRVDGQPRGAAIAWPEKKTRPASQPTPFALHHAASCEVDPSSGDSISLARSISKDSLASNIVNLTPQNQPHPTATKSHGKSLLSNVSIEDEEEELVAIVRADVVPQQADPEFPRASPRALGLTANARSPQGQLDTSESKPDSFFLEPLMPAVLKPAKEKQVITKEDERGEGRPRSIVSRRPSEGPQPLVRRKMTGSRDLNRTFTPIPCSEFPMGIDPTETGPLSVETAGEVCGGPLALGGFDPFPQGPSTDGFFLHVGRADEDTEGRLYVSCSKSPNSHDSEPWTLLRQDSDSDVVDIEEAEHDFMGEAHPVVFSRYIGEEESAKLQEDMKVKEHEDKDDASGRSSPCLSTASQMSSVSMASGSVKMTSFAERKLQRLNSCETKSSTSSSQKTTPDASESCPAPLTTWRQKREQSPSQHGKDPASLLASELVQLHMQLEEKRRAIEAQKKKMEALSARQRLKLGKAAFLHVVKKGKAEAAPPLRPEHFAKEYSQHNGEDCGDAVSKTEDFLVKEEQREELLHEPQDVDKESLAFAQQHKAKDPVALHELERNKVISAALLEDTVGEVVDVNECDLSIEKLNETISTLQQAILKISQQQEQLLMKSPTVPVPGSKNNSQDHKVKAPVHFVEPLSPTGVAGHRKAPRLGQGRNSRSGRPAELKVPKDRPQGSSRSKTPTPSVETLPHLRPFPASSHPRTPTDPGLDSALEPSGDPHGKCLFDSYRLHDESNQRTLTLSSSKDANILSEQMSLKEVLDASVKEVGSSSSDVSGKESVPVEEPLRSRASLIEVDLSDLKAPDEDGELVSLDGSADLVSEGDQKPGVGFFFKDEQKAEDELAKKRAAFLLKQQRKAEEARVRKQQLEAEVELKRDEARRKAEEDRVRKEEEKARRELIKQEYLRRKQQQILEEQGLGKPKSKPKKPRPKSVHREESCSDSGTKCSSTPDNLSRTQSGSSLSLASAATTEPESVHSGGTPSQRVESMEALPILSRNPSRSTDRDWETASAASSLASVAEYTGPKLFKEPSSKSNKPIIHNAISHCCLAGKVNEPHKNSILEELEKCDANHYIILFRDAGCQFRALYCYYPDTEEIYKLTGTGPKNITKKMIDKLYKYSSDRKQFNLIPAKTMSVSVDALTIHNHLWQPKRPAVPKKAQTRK
inactive: erlotinib -0.084 | [1] 0.023 | [2] -0.014 | [3] -0.013 | [4] 0.058 | [5] 0.007 | [6] 0.035 | [7] -0.078 | [8] -0.016 | [9] 0.006 | IRAK-1-4 Inhibitor I -0.076 | ibrutinib -0.069 | [10] -0.29 | ralimetinib -0.031 | [11] -0.062 | [12] -0.078 | [13] 0.031 | pinometostat 0.121 | [14] -0.056 | [15] 0.108

CAD (UniProt P27708)
Chain of UniProt P27708 (P27708 whole entry, looked up): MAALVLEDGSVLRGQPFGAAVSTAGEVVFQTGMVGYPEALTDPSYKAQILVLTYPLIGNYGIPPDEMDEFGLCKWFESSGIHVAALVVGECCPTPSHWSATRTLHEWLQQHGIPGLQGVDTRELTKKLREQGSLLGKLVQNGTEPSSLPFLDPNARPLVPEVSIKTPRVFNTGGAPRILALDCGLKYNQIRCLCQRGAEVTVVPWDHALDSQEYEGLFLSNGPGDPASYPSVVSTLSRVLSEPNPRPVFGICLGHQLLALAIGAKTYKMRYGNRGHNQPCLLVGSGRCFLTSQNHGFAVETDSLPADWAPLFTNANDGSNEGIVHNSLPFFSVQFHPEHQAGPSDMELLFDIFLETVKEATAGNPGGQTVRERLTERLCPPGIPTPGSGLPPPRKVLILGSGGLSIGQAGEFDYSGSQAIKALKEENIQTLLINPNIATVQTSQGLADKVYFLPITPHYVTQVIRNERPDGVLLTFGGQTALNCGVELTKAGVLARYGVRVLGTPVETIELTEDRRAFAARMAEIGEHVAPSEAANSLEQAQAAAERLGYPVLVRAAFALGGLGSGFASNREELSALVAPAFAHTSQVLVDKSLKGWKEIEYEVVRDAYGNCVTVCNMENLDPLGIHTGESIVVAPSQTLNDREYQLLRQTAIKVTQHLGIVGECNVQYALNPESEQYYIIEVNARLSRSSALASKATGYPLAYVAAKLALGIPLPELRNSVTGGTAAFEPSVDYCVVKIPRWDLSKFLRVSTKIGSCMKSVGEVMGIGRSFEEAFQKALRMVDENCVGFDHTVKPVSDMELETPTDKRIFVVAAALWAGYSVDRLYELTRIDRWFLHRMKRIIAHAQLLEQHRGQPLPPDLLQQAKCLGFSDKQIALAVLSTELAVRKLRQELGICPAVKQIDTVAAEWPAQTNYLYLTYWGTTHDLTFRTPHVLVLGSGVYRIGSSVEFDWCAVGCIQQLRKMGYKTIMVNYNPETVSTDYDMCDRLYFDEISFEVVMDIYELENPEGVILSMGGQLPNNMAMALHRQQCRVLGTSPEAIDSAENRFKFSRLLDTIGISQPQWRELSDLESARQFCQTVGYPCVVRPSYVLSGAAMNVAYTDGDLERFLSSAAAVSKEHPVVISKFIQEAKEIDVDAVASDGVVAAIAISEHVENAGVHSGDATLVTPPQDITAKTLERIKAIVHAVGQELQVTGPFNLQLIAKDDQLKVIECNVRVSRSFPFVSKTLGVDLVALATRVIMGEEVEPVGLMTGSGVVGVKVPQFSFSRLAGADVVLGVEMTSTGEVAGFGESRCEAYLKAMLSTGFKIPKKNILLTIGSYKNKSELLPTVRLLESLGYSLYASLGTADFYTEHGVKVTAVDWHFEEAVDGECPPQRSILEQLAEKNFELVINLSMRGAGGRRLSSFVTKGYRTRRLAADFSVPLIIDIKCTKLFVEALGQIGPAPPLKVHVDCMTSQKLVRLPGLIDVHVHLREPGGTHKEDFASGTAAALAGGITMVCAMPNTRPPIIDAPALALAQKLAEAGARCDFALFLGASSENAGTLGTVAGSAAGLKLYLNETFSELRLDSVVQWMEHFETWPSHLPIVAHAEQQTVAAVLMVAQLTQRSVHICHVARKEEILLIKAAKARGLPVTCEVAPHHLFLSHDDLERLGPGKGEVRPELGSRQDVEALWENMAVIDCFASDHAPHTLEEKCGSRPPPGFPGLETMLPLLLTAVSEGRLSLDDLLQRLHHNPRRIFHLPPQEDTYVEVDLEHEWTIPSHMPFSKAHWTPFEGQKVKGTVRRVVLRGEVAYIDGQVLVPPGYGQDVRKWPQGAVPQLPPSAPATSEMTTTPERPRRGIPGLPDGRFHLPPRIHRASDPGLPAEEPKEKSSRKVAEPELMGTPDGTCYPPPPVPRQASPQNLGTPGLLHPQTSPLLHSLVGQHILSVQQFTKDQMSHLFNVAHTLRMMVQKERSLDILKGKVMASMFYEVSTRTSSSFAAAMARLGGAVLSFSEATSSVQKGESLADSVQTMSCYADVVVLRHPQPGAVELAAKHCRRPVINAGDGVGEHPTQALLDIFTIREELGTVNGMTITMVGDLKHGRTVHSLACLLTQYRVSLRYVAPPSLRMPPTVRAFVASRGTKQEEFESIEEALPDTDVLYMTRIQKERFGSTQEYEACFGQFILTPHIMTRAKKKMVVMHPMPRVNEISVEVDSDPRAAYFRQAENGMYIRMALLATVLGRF
inactive: erlotinib -0.083 | [1] 0.042 | [2] -0.014 | [3] -0.003 | [4] 0.125 | [5] -0.011 | [6] 0.057 | [7] -0.063 | [8] 0.013 | [9] 0.046 | IRAK-1-4 Inhibitor I -0.064 | ibrutinib 0.008 | ralimetinib -0.06 | [11] -0.168 | [12] 0.029 | [13] 0.021 | pinometostat 0.028 | [14] 0.03
active: [10] -0.402 | [15] 0.272

COPS8 (UniProt Q99627)
Chain of UniProt Q99627 (Q99627 whole entry, looked up): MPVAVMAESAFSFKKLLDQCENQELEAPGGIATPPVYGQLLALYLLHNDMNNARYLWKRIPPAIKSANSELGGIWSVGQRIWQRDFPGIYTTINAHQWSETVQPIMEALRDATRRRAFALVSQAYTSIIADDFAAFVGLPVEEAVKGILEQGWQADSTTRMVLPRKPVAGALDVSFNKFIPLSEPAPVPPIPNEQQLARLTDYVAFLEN
inactive: erlotinib 0.033 | [1] 0.032 | [2] -0.005 | [3] -0.002 | [4] 0.081 | [5] 0.008 | [6] 0.012 | [7] -0.042 | [8] -0.04 | [9] 0.015 | IRAK-1-4 Inhibitor I -0.006 | ibrutinib 0.039 | [10] -0.011 | ralimetinib -0.042 | [11] 0.031 | [12] 0.043 | [13] 0.027 | pinometostat -0.021 | [14] -0.006 | [15] 0.13

CPQ (UniProt Q9Y646)
Chain of UniProt Q9Y646 (Q9Y646 whole entry, looked up): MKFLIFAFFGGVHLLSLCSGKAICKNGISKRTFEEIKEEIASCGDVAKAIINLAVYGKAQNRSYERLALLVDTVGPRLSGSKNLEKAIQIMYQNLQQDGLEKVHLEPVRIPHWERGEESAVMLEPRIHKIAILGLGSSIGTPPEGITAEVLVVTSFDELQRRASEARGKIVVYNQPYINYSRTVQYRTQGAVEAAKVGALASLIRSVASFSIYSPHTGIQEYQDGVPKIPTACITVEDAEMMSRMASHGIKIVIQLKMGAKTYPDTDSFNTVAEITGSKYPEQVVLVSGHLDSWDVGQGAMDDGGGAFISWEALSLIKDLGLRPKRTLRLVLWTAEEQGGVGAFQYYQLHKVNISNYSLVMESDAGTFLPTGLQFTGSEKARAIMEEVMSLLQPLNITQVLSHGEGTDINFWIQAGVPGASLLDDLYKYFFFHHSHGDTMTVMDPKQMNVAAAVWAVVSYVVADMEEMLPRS
inactive: erlotinib 0.013 | [1] 0.002 | [2] 0.051 | [3] 0 | [4] 0.05 | [5] 0.004 | [6] 0.07 | [7] 0 | [8] -0.027 | [9] 0.125 | IRAK-1-4 Inhibitor I 0.095 | ibrutinib 0.01 | [10] -0.034 | ralimetinib -0.011 | [11] 0.003 | [12] 0.049 | [13] -0.032 | pinometostat 0.007 | [14] 0.023 | [15] 0.006

CCDC82 (UniProt Q8N4S0)
inactive: erlotinib -0.08 | [1] 0.035 | [2] 0.011 | [3] -0.026 | [4] -0.01 | [5] 0.046 | [6] -0.022 | [7] -0.092 | [8] -0.004 | [9] 0.022 | IRAK-1-4 Inhibitor I -0.041 | ibrutinib 0.022 | [10] -0.07 | ralimetinib -0.023 | [11] 0.012 | [12] 0 | [13] 0.028 | pinometostat -0.019 | [14] 0.108
active: [15] -0.65

COQ9 (UniProt O75208)
inactive: erlotinib 0.035 | [1] 0.082 | [2] 0.006 | [3] 0.016 | [4] 0.034 | [5] 0.056 | [6] 0.012 | [7] 0.008 | [8] -0.018 | [9] -0.001 | IRAK-1-4 Inhibitor I 0.005 | ibrutinib 0.03 | [10] -0.007 | ralimetinib -0.055 | [11] 0.085 | [12] -0.092 | [13] -0.024 | pinometostat -0.062 | [14] 0.019 | [15] 0.043

CDC42EP1 (UniProt Q00587)
Chain of UniProt Q00587 (Q00587 whole entry, looked up): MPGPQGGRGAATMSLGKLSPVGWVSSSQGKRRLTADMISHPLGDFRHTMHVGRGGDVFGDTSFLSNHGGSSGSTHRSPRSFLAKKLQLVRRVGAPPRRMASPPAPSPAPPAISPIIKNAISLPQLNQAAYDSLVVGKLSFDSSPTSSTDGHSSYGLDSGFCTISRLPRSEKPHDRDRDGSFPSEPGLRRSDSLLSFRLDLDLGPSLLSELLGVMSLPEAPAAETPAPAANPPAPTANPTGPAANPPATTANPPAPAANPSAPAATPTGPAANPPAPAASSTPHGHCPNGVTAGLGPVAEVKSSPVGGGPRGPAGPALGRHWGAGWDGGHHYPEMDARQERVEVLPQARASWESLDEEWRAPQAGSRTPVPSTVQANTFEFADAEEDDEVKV
inactive: erlotinib 0.09 | [1] 0.063 | [2] 0.006 | [3] 0.115 | [4] 0.136 | [5] -0.011 | [6] -0.005 | [7] -0.086 | [8] -0.133 | [9] -0.001 | IRAK-1-4 Inhibitor I 0.097 | ibrutinib 0.086 | ralimetinib 0.076 | [11] -0.104 | [13] -0.009 | pinometostat -0.043 | [14] -0.054 | [15] -0.055
active: [10] -0.527 | [12] -0.43

CHD3 isoform 3 (UniProt Q12873)
inactive: erlotinib -0.052 | [1] 0.148 | [2] 0.005 | [3] -0.062 | [4] 0 | [5] 0.034 | [6] 0.388 | [7] -0.123 | [8] -0.125 | [9] -0.093 | IRAK-1-4 Inhibitor I -0.052 | ibrutinib -0.1 | [10] -0.284 | ralimetinib 0.36 | [11] -0.075 | [12] -0.319 | [13] 0.186 | pinometostat 0.071 | [14] 0.125 | [15] -0.009

CBX1 (UniProt P83916)
inactive: erlotinib 0.025 | [1] -0.044 | [2] 0.022 | [3] 0.072 | [4] 0.004 | [5] 0.089 | [6] -0.055 | [7] -0.026 | [8] -0.007 | [9] -0.027 | IRAK-1-4 Inhibitor I -0.105 | ibrutinib -0.001 | [10] -0.038 | ralimetinib -0.054 | [11] 0.013 | [12] 0.034 | [13] -0.007 | pinometostat -0.143 | [14] -0.026
active: [15] -0.288

CD63 (UniProt P08962)
inactive: erlotinib 0.01 | [1] 0.024 | [2] -0.045 | [3] -0.089 | [4] -0.027 | [5] 0.069 | [6] 0.009 | [7] 0.002 | [8] 0.004 | [9] 0.034 | IRAK-1-4 Inhibitor I 0.022 | ibrutinib 0.036 | [10] 0.032 | ralimetinib 0.047 | [11] 0.006 | [12] 0.081 | [13] 0.056 | pinometostat 0.007 | [14] 0.017 | [15] 0.003

CHST11 (UniProt Q9NPF2)
inactive: erlotinib -0.061 | [1] 0.082 | [2] 0.046 | [3] -0.054 | [4] -0.118 | [5] 0.007 | [6] 0.161 | [7] 0.057 | [8] 0.002 | [9] -0.067 | IRAK-1-4 Inhibitor I -0.002 | ibrutinib -0.032 | [10] 0.063 | ralimetinib -0.406 | [11] 0.057 | [12] -0.257 | [13] -0.17 | pinometostat 0.084 | [14] -0.006 | [15] -0.058

COX15 (UniProt Q7KZN9)
inactive: erlotinib -0.01 | [1] -0.008 | [2] 0.067 | [3] -0.008 | [4] 0.03 | [5] 0.145 | [6] -0.009 | [7] -0.019 | [8] 0.01 | [9] 0.057 | IRAK-1-4 Inhibitor I 0.022 | ibrutinib -0.04 | [10] 0.027 | ralimetinib -0.03 | [11] -0.036 | [12] -0.04 | [13] 0.001 | pinometostat -0.022 | [14] -0.004 | [15] 0.008

CIT isoform 4 (UniProt O14578)
inactive: erlotinib -0.015 | [1] 0.045 | [2] -0.044 | [3] 0 | [4] -0.176 | [5] 0.13 | [6] -0.027 | [7] -0.002 | [8] -0.037 | [9] 0.021 | IRAK-1-4 Inhibitor I -0.013 | ibrutinib -0.057 | ralimetinib -0.008 | [11] -0.077 | [12] -0.021 | [13] 0.045 | pinometostat -0.005 | [14] 0.045 | [15] 0.118
active: [10] -0.462

CPSF1 (UniProt Q10570)
inactive: erlotinib -0.004 | [1] -0.057 | [2] -0.108 | [3] 0.039 | [4] -0.012 | [5] 0.02 | [6] -0.062 | [7] -0.045 | [8] 0.041 | [9] -0.037 | IRAK-1-4 Inhibitor I -0.006 | ibrutinib -0.007 | [10] 0.064 | ralimetinib 0 | [11] 0.036 | [12] -0.009 | [13] 0.075 | pinometostat 0.142 | [14] 0 | [15] -0.093
